Casp6 inh = caspase-6 (human) enzyme inhibition | P55212 | purified caspase-6, Z-VEID-R110 cleavage fluorescence | inhibition, % at 12.5 µM | 350,000 compounds, 0.53% hits | AID 686996;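 active = mean inhibition across replicates at least about 35%, with every replicate also reaching that limit, limit read from the data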;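 also: 0% = median of neutral control wells and 100% = no fluorescence left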
Target sequence (P55212 24-179 limits assumed): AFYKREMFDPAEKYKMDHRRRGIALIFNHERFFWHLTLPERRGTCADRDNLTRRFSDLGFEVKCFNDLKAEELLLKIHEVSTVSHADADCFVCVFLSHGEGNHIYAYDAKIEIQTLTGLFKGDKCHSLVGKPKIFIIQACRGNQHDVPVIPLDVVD
Target sequence (P55212 194-293 limits assumed): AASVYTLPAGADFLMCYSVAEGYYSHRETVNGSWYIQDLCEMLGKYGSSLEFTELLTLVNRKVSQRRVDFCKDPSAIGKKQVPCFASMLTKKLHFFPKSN
UHRF1 MBD2 ctr = human UHRF1 methylated DNA binding inhibitors; Q96T88; UHRF1 binding to methylated oligo, TR-FRET; inhibition, % at 4.4 µM; 370,000 compounds, 0.75% hits; AID 687016;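 also: UHRF1 SRA domain binding a hemimethylated CpG hairpin DNA probe; 0% = median of test compound wells and 100% = reference inhibitor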
LEDGF integ inh = blocks HIV-1 LEDGF/p75-dependent DNA integration | TR-FRET IN-LEDGF/p75 DNA integration, Eu/Cy5 | inhibition, % at 3.7 µM | 370,000 compounds, 0.64% hits | AID 743269;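 active = inhibition above the screen-wide mean plus 3 SD, cut at about 13% in these data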;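 also: signal is the Cy5 over europium emission ratio at 671 and 618 nm; 0% = plate median of compound wells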
MBD2 inh = blocks human MBD2 binding to methylated DNA; Q9UBB5; TR-FRET, MBD2 binding to methylated oligonucleotide; inhibition, % at 4.4 µM; 370,000 compounds, 0.31% hits; in the data active = inhibition above about 13%
UHRF1 ctr MBD2 = UHRF1 methyl-oligo binding inhibition as MBD2 counter-screen. shares compounds with MBD2 inh. UHRF1 binding to methylated oligonucleotide, TR-FRET. inhibition, % at 4.4 µM. 1,000 compounds, 25% hits. AID 720530;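 also: UHRF1 SRA domain binding a labeled hemimethylated CpG hairpin DNA; 0% = vehicle only and 100% = reference inhibitor with vehicle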
MBD2 confirm = confirmation of human MBD2-DBD methylated oligonucleotide binding inhibitors | shares compounds with MBD2 inh | TR-FRET MBD2-DBD binding to methylated oligonucleotide | inhibition, % at 4.4 µM | 1,000 compounds, 26% hits | AID 720531; in the data active = inhibition above about 14%
CASP1 counter = blocks human caspase-1 in a selectivity counter-screen; shares compounds with Casp6 inh; purified caspase-1, Z-YVAD-R110 cleavage fluorescence; activity change, negative = inhibition, % at 35 µM; 100 tested, under 10 active; AID 743289;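 active = compounds lowering fluorescence whose fitted half-maximal concentration is no more than twice their top tested dose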
IN multimer up = HIV-1 integrase multimerization activation, counter-screen. TR-FRET HIV-1 integrase multimerization, biochemical. 2,000 compounds, 17% hits. shares compounds with LEDGF integ inh. activation, % at 7.7 µM; in the data active = activation above about 8.9%
TR-FRET interf = counter-screen for LEDGF/p75 integration inhibitors: TR-FRET optical interference; AID 1053135; 2,000 tested, under 10 active; inhibition, % at 7.7 µM; TR-FRET optical interference counterscreen, HIV-1 IN multimerization; shares compounds with LEDGF integ inh;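 active = inhibition above the mean over all tested compounds plus 3 SD, which no compound reached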;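 also: 0% = integrase with antibodies and DMSO and 100% = antibodies without integrase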
LEDGF integ conf = confirmation of HIV-1 LEDGF/p75-dependent integration inhibitors | inhibition, % at 3.7 µM | shares compounds with LEDGF integ inh | 2,000 compounds, 36% hits | TR-FRET LEDGF/p75-dependent HIV-1 integration, biochemical | AID 1053136; in the data active = inhibition above about 14%
* marks the source's active call; other numbers are inactive results; x = no result shown. Compounds with a hit are over-represented: about 1.4% of the library has one in this group of screens. Rule as the data show it, unless noted: active = inhibition above about 21%; inactive = the rest.

SMILES | Casp6 inh | UHRF1 MBD2 ctr | LEDGF integ inh | MBD2 inh | UHRF1 ctr MBD2 | MBD2 confirm | IN multimer up | TR-FRET interf | LEDGF integ conf | others
Cc1ccc(C)n1C(CC(=O)O)c1ccc(C#N)cc1 (configuration not stated) | 13.8 | 94.6* | 47.5* | 27.1* | 11.1 | 4.6 | 1.6 | -5.6 | 12.8
CC(/C=C/c1ccco1)=N/NC(=O)c1ccccc1Cl | x | -1.1 | -2.9 | 4.6 | x | x | x | x | x
Nc1cc(S(=O)(=O)O)cc([N+](=O)[O-])c1O | 59.4* | 80.7* | 44.5* | 10.2 | x | x | x | x | x | CASP1 counter=-2.9
Cc1noc(C)c1S(=O)(=O)N(C)C[C@@H]1OCCCC[C@H](C)Oc2ccc(NS(C)(=O)=O)cc2C(=O)N([C@H](C)CO)C[C@@H]1C | -0.4 | x | x | x | x | x | x | x | x
CN(C)C(=O)c1cn(N(C)c2ncc(C(F)(F)F)cc2Cl)c(=O)c2ccccc12 | x | 0.5 | 0.9 | -2.1 | x | x | x | x | x
CCOc1cccc(=O)c2c(C)n(-c3ccc(C(=O)O)cc3)c(C)c12 | 32.7 | 88.3* | 76.4* | 30.6* | 10.0 | 1.7 | 3.4 | -16.9 | 30.4*
CO[C@@H]1CN(C)C(=O)c2cc(NC(=O)C3CC3)ccc2OC[C@H](C)N(C(=O)c2ccncc2)C[C@H]1C | -1.4 | x | x | x | x | x | x | x | x
CCc1cc(=O)oc2c(CN3CCCC3)c(O)c(Cl)cc12 | x | -5.7 | 0.6 | -2.1 | x | x | x | x | x
CCCCn1c(NS(=O)(=O)c2ccccc2)c(S(=O)(=O)c2ccc(C)cc2)c2nc3ccccc3nc21 | 98.1* | 17.5 | 22.7* | 21.4* | -3.9 | 13.9* | 1.6 | -5.5 | 72.5*
C/C(=N/NC(=O)CSc1nc2ccccc2n1C)c1ccc(O)cc1 | 2.1 | -4.5 | -1.5 | 2.4 | x | x | x | x | x
COc1ccc(/C=N/NC(=O)c2nn(-c3ccc(Cl)cc3)c(=O)c3c(N)scc23)cc1 | x | 7.5 | 11.0 | -2.1 | x | x | x | x | x
O=[N+]([O-])c1cccc(I)c1 | 7.5 | 88.1* | 65.3* | 59.2* | 1.0 | 5.9 | -2.3 | 11.6 | -2.2
O=C(COC(=O)/C=C/c1ccco1)Nc1ncc(C(F)(F)F)cc1Cl | 53.1* | 55.0* | 31.3* | 14.2* | 27.5* | 9.2 | 4.0 | -19.9 | 14.3*
O=C(c1cccc(-n2cccc2)c1)N1CCN(S(=O)(=O)c2ccccc2)CC1 | 50.9* | 55.8* | 7.2 | 27.5* | x | x | x | x | x | CASP1 counter=3.2
Clc1ccc(-c2nc3ccc(Cl)cn3c2Cc2ccccc2)cc1 | -0.1 | 12.1 | -3.2 | 0.7 | x | x | x | x | x
O=C1CN(C(=O)COC(=O)c2ccc([N+](=O)[O-])s2)c2ccccc2N1 | x | x | x | x | x | x | x | x | x | CASP1 counter=-1.4
Oc1ccc(/C=N/NC(=S)Nc2cccnc2)c(O)c1O | 49.4* | 63.5* | 83.6* | 30.3* | -6.4 | -2.0 | 30.2* | -152.0 | 84.3*
Cc1c(Br)c(O)c(Br)c2sc(=O)oc12 | 3.9 | 33.0* | 55.2* | 15.8* | 8.8 | 4.6 | 1.6 | -8.0 | 13.7*
Cc1cc2nc3c(=O)[nH]c(=S)[nH]c3nc2cc1NC(=O)C(F)(F)F | 11.1 | 27.5* | 74.1* | 33.0* | -11.0 | -11.5 | 11.8* | -42.1 | 4.8
Cc1ccc(-c2cc3c(nn2)-c2ccccc2C3=O)cc1 | 3.9 | -6.5 | 3.8 | -4.0 | x | x | x | x | x
O=C(O)c1ccccc1-c1ccc(C=c2sc3nc4cc(Br)cnc4n3c2=O)o1 | x | 95.1* | 28.6* | 55.1* | 72.1* | 63.0* | -2.6 | 13.2 | 16.9*

Screens deposited in PubChem by several laboratories.
